CRFR2-BP ag – CRF-BP/CRF-R2 complex agonism; HEK293 CRF-R2/CRF-BP, calcium dye fluorescence (FLIPR); percent of saturating CRF peptide response; activation, % at 13.2 µM; 0.46% of 350,000 active;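 active = activation of at least 50%, plus an integration ratio under a set limit after plate pattern correction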;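 note: plate controls were neutral control wells without compound for no effect and CRF at EC100 for full effect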
cardiac RTF act – cardiac RTF calcium sensitization. IANBD-labeled TnC RTF fluorescence at EC20 calcium; 0% EC20 calcium, 100% full calcium. 0.24% of 340,000 active. P19429+P45379. activation, % at 7.2 µM. AID 493008;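 active = activation above the mean over all tested compounds plus 3 SD, cut at about 30% in these data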;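 note: rise in fluorescence read as greater calcium sensitivity of cardiac thin filaments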
LANA DNA inh – inhibitors of KSHV LANA C-terminal domain DNA binding; 0.078% of 340,000 active; MBP-C-LANA/FAM-LBS DNA binding, fluorescence polarization; inhibition, % at 9 µM; AID 504423;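 active = highest replicate inhibition at or above 60% at 9 µM, even if other replicates fall short; inactive = all replicates below 60% inhibition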;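 note: 0% = neutral control wells and 100% = 4 µM acridine orange control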
Keap1-Nrf2 PPI – Keap1-Nrf2 (human) interaction inhibition; Q14145; Keap1 Kelch-Nrf2 peptide fluorescence polarization, 1536-well; inhibition, % at 9.4 µM; 0.15% of 340,000 active; AID 504523; in the data active = inhibition above about 12%;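 note: human Keap1 Kelch domain with fluorescein labeled Nrf2 9mer peptide probe; 0% = neutral control wells and 100% = peptide positive control; higher means more block of Keap1 binding to Nrf2 peptide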
Target sequence (Q14145 whole entry, looked up, the tested form may be a part): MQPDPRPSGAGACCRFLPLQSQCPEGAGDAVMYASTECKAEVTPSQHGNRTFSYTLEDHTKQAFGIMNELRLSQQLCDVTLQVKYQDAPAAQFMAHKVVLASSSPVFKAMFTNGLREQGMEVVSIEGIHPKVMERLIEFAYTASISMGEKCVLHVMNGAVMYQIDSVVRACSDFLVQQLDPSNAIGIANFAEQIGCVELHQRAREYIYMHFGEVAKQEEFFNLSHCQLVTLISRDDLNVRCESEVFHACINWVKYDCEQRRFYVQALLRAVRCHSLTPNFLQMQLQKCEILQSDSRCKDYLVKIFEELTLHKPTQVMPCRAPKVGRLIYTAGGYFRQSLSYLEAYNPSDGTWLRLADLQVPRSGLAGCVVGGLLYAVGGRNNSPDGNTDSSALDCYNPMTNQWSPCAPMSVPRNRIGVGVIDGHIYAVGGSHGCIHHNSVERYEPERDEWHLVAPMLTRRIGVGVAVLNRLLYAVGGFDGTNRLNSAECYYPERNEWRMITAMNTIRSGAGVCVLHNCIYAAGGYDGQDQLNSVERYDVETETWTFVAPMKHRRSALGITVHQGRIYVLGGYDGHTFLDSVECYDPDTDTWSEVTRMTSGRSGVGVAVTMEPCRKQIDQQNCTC
Cardiac RTF inh – cardiac RTF calcium desensitization | inhibition, % at 7.15 µM | 0.12% of 340,000 active | IANBD-labeled cardiac RTF, Ca2+ fluorescence | AID 493244 | P19429+P45379;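 active = inhibition above the mean inhibition of all tested compounds plus 3 SD, cut at about 17% in these data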;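 note: assay run at fixed EC70 calcium of 1.6 mM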
CRFR2-BP antag – CRF-BP/CRF-R2 complex antagonism; HEK293 CRF-R2/CRF-BP, CRF-induced calcium fluorescence; inhibition, % at 11.8 µM; 0.59% of 350,000 active; AID 588475;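 active = inhibition of the ligand-induced calcium signal above about 50% at the single tested concentration, limit read from the data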
Active calls of the source: *; · = no result given. Compounds with a hit are over-represented: about 1.3% of the library has one in this group of screens.

SMILES | CRFR2-BP ag | cardiac RTF act | LANA DNA inh | Keap1-Nrf2 PPI | Cardiac RTF inh | CRFR2-BP antag
Nc1cnccc1C(=O)O | 24.2 | 38.7* | 9.8 | 7.5 | -49.4 | -19.4
CC1CCN(C(=O)COC(=O)COc2ccccc2C#N)CC1 | 0.5 | -5.1 | -1.4 | -0.2 | 1.8 | -8.2
Nc1c(C(=O)N2CCOCC2)sc2nc3c(cc12)CCC3 | 3.5 | -2.1 | 0.2 | 0.1 | -21.9 | 50.3*
CCCCCNC1=CC(=O)CC(c2ccccc2)C1 (centres undefined) | -0.8 | 0.3 | -0.3 | 3.1 | -2.6 | 81.3*
CC12CCC(C/C1=N\OC(=O)c1c(F)cccc1F)C2(C)C (centres undefined) | -0.1 | 2.3 | 0.1 | 5.6 | -7.0 | 95.3*
O=c1c2ccccc2n(Cc2ccc(F)cc2)c(=O)n1C1CCCC1 | 7.8 | 2.4 | 1.7 | -3.2 | 2.1 | 80.9*
Cc1ccc(S(=O)(=O)Nc2ccc(C(=O)N3CCCC3)cc2)cc1 | -0.7 | -2.2 | -0.3 | -5.6 | -4.5 | 4.9
Cc1cc(/C=N/NC(N)=S)c(C)n1-c1ccc(Cl)cc1 | -1.0 | 1.8 | -0.9 | -1.1 | -2.8 | -34.7
CN(C)CCNc1oc(COc2ccc(Cl)cc2Cl)nc1C#N | 6.7 | 7.9 | 1.2 | 4.5 | -8.9 | 12.9
O=C(O)c1cc(NN=C2c3ccccc3-c3ccccc32)ccc1Cl | -0.5 | -3.5 | 1.4 | 2.5 | 0.5 | 50.3*
CC(=O)N[C@H]1C[C@@H]1c1ccccc1 | -1.7 | -5.0 | 0.9 | 4.1 | -11.3 | 60.8*
O=C(Oc1ccccc1F)c1ccc2c(=O)n3c(nc2c1)CCC3 | 5.9 | -2.5 | -5.4 | 0.3 | -7.4 | 99.4*
CC(NC(=O)COC(=O)C1(C)CC1(Cl)Cl)c1ccccc1 (centres undefined) | 0.4 | 0.2 | -0.3 | -3.0 | -7.4 | 54.1*
COc1cc(NC(=O)c2ccccc2)c(OC)cc1Cl | -1.4 | 0.7 | -0.9 | -3.5 | -12.5 | 10.7
O=C(Nc1cccc(S(=O)(=O)C(F)F)c1)c1ccc(S(=O)(=O)N2CCCCC2)cc1 | 6.9 | 0.1 | -1.5 | 1.9 | -2.2 | -46.6
CC(C)CN(C)C(=O)CC1C(=O)NCCN1C (centres undefined) | 3.7 | 2.9 | 2.8 | -7.4 | -14.5 | 1.0
C/C(=N\NC(=O)c1ccccc1NC(=O)c1ccc(Cl)cc1)c1ccncc1 | 1.0 | -5.2 | 0.5 | -2.8 | -1.9 | 71.5*
CCOc1ccccc1C(=O)OCC(=O)NCC1CCCO1 (centres undefined) | 0.8 | 3.7 | 0.3 | 0.1 | -1.9 | 107.8*
O=C1N=C(N2CCN(c3cccc4ccccc34)CC2)S/C1=C/c1cccs1 | 2.2 | -2.6 | 2.5 | -1.1 | 3.2 | 17.1
Cc1nnc(SCc2ccc(C(=O)Nc3cc(Cl)ccc3C)cc2)s1 | -3.2 | 1.6 | -2.0 | 0.0 | 0.8 | 24.9
COc1cc2[nH]c(=O)n(CCCCCC(=O)NC3CCCC3)c(=O)c2cc1OC | 1.6 | 4.8 | 0.1 | -0.6 | 5.5 | 66.9*
CN1/C(=C\C=N\O)C(C)(C)c2ccccc21 | 1.2 | -2.5 | 0.7 | -7.9 | -19.0 | -1.8
Cc1ccccc1C(=O)NCCN1CCOCC1 | 0.6 | 3.8 | -0.7 | -5.4 | -10.3 | -3.1
O=C(CN(c1ccc(F)cc1)S(=O)(=O)c1ccccc1)NC1CC2CCC1C2 (centres undefined) | -0.8 | -6.4 | -0.8 | -0.7 | -0.7 | -11.8
COCCNC(=O)/C(C#N)=C\c1ccc(CNS(=O)(=O)c2ccccc2)o1 | -0.8 | -2.6 | -0.8 | 0.8 | 2.9 | 12.1
SMILES | CRFR2-BP ag | cardiac RTF act | LANA DNA inh | Keap1-Nrf2 PPI | Cardiac RTF inh | CRFR2-BP antag
CC(C)OC(=O)c1sc2nc(-c3ccccc3)ccc2c1N | 0.0 | -2.9 | 0.6 | -0.9 | 1.8 | -48.1
O=C(C[C@H]1C[C@H](C(=O)N2CCOCC2)[C@@]2(CCC3CCCC3)c3[nH]c4ccc(Cl)cc4c3CCN2C1=O)NCCN1CCOCC1 | 88.4* | -1.0 | -0.9 | -1.4 | -3.5 | -7.6
COc1ccccc1C/C(N)=N/OC(=O)COc1cc(C)cc(C)c1C | 11.1 | -5.0 | 0.4 | -1.9 | 3.6 | -2.2
COc1ccc2c(c1)-c1nc(/N=C/c3c(O)ccc4ccccc34)sc1CC2 | -1.9 | 2.8 | 0.8 | 0.5 | -18.0 | 9.5
COc1ccc(C(=O)N(CCc2ccccc2)Cc2cccs2)c(OC)c1 | 1.8 | -6.3 | -1.6 | -5.1 | -11.3 | 0.2
COC(=O)c1ccc(NC(=O)COC(=O)CSc2nc(C)cc(C)n2)cc1 | 0.5 | 2.7 | 1.4 | 2.0 | 4.4 | 52.0*
O=C(NCCc1ccc(F)cc1)c1cccc2c1C(=O)c1ccc(N3CCC(Cc4ccccc4)CC3)cc1S2(=O)=O | 173.6* | 117.0* | 14.3 | -5.8 | -178.5 | -177.4
N#C/C(=C\c1ccc(N2CCOCC2)o1)C(=O)NCCc1ccccc1 | 200.1* | 64.5* | -27.3 | -85.7 | -88.2 | -297.2
C/C(CC(=O)Nc1cccc2c1CCCC2)=N\NC(=O)c1cccc2ccccc12 | -1.0 | -3.0 | 0.8 | 3.2 | 3.9 | 10.1
Cc1cc(C)cc(-n2c(C)cc(/C=C3\C(=N)N4N=C(CC(C)C)SC4=NC3=O)c2C)c1 | 60.0* | 1.1 | -0.5 | -1.5 | 4.0 | -20.2
CC(=O)N1CCCN(Cc2nc(C3(c4ccc(C)cc4)CCCC3)no2)CC1 | 0.6 | -3.2 | -2.8 | -6.8 | -7.5 | -15.6
CCCN1C(=O)/C(=C\C=C2\N(CC)c3ccccc3C2(C)C)SC1=S | 125.0* | 90.0* | -0.9 | -0.5 | -110.0 | -213.8
COc1cc(/C=C2\SC(c3ccc(C)cc3)=NC2=O)ccc1O | 50.2* | 2.4 | 9.4 | -1.9 | -11.2 | -120.0
O=C(Nc1ccc(C(=O)NCCCN2CCN(c3ccc(F)cc3)CC2)cc1)C1=CSCCO1 | 62.0* | -6.9 | -0.4 | -1.4 | 4.5 | -34.9
Cc1c(C(=O)O)sc(S(=O)(=O)N2CCN(C(=O)Cc3ccccc3)CC2)c1C(=O)O | -2.5 | 1.2 | 1.9 | 10.1 | -4.1 | 11.2
CN1C(=CC=C2C=C(I)C(=O)C(I)=C2)C(C)(C)c2ccccc21 | 16.3 | 91.9* | 1.5 | -2.5 | -32.9 | 4.7
Nc1ccccc1SC1CC(=O)N(c2ccc3c(c2)OCO3)C1=O (centres undefined) | -1.2 | · | 0.7 | 0.8 | · | 84.5*
Cc1c(Cl)ccc2c1NC(=O)[C@]21N[C@@H](CCC(N)=O)[C@H]2C(=O)N(c3ccc(F)cc3)C(=O)[C@H]21 | 0.9 | 1.1 | 3.5 | 5.5 | -8.5 | -7.4
O=C(Nc1ccc(S(=O)(=O)N2CCOCC2)cc1)c1ccc(Cl)c([N+](=O)[O-])c1 | -0.1 | -2.7 | 1.4 | -2.5 | -2.7 | 56.3*
CCc1ccc(N2CC(C(=O)OCC(=O)N(CC)c3c(N)n(Cc4ccccc4)c(=O)[nH]c3=O)CC2=O)cc1 (centres undefined) | -1.1 | 13.1 | · | 187.5* | -18.0 | 13.5
CC1=C(C#N)C(=O)NC(C)(C)C1 | 16.8 | 6.2 | 15.2 | 1.3 | -24.4 | 53.9*
Cc1ccc(NS(=O)(=O)c2ccc(C(=O)Nc3nncs3)cc2)cc1 | 3.8 | -1.5 | 1.2 | -7.9 | -1.9 | 110.5*
CC(=O)NC(=S)NNC(=O)CCc1ccccc1 | 29.5 | 6.8 | -0.3 | -0.8 | -3.0 | -21.2

Screening data: PubChem BioAssay, several laboratories
